Assay results reported in the supplement of paper PMC7724964.

T1: SPRED3 1-117 WH1 (domain begin residue: 1, domain end residue: 117), Q2MJR0
T1 chain: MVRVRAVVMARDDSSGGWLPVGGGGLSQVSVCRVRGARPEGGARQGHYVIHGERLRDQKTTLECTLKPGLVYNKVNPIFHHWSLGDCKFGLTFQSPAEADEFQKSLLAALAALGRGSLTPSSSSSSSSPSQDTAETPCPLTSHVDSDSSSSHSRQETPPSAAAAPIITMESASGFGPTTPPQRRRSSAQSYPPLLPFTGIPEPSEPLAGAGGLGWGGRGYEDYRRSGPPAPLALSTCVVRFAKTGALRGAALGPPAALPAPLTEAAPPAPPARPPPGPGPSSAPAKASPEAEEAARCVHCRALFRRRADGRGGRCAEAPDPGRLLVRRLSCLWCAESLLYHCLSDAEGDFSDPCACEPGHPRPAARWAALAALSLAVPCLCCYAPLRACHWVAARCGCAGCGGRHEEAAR

T2: STAM 1-143 VHS (domain begin residue: 1, domain end residue: 143), Q92783
T2 chain: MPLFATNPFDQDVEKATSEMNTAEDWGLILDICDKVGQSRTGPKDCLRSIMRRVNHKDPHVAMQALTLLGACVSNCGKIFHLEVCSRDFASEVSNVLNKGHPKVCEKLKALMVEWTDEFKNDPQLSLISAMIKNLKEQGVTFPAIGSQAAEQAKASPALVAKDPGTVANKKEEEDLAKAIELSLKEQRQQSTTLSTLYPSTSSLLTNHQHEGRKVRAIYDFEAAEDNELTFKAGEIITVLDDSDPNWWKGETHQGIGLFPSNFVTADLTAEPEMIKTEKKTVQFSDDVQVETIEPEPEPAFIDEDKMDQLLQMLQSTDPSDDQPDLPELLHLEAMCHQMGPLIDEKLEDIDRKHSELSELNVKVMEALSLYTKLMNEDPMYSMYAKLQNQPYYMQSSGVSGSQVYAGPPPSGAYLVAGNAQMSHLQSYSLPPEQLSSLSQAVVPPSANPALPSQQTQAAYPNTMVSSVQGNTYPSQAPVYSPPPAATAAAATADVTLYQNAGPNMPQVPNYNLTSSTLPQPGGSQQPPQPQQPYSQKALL

T3: SPSB2 26-221 SPRY (domain begin residue: 26, domain end residue: 221), Q99619
T3 chain: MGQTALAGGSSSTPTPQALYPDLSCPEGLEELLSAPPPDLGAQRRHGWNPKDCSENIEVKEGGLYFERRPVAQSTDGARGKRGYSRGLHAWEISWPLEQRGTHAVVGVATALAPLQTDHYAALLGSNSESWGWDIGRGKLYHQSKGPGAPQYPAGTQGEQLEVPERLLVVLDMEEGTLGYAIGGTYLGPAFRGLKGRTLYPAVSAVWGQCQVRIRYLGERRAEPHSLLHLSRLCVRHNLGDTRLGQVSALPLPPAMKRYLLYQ

T4: SPSB4 1-273 SPRY (domain begin residue: 1, domain end residue: 273), Q96A44
T4 chain: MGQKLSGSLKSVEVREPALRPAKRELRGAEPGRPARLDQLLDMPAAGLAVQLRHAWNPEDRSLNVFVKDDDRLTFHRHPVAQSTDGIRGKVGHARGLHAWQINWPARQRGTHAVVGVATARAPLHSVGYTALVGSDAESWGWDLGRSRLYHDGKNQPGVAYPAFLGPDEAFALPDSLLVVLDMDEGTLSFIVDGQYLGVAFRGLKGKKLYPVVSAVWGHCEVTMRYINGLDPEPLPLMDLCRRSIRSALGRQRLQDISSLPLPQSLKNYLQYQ


Molecular target: T1, SPRED3 1-117 WH1 (domain begin residue: …
Assay: phage ELISA signal ratio (GST-PRM binding over GST background); higher = stronger binding of peptide-phage to the PRM
How it was run: (§1)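 Approximately 48 individual clones from selection rounds 4 and 5 were tested by phage ELISA, and those scoring positive were sequenced. They came from five rounds of selecting an M13 phage library of randomized, cysteine-free, glycine-flanked hexadecapeptides on the gene-8 major coat protein against human peptide recognition domains fused to the C-terminus of glutathione S-transferase (GST) in 96-well plates. Each figure in the table is the ELISA signal on the GST-domain fusion relative to the signal on GST alone.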

Row | Binder | phage ELISA signal ratio
1 | EPDYGTAWFQHMMQEW | 31
2 | WTWMGDEEVFYHESLL | 23.8
3 | EQWWHTPQSVQAWINS | 19.5
4 | DVWYTTSESIIQYMQS | 27.7
5 | NDQYTWSQVHQGWLPL | 26.5
6 | HEMFLWDGETVMQVWW | 20.8
7 | VTPQEMWEEYIATLQI | 23.4
8 | DPGWYWEPAMLEAEWA | 28.4
9 | MWMWDGMQVVHLFEQY | 20.5

Molecular target: T2, STAM 1-143 VHS (domain begin residue: …
Assay: as above
How it was run: as §1

Row | Binder | phage ELISA signal ratio
10 | PFDAWPIGWEIQQQYF | 8.91
11 | HSEIWLMTYLDSLAMY | 13
12 | TQFNMHDEALFMTKLF | 19.2
13 | EPYMIQVPWESHWDVH | 9.25
14 | AYVWDDWVWTSLPWVE | 6.69
15 | DQEWLSKPWQFWAMDM | 4.69
16 | NKHDTEEFMVRTFLSE | 6.48
17 | QERNHHDPHALWESLF | 20.8
18 | HESMVMFTDEFFQQYL | 5.23

Molecular target: T3, SPSB2 26-221 SPRY (domain begin …
Assay: as above
How it was run: as §1

Row | Binder | phage ELISA signal ratio
19 | AGPDWNHNRLTFNHPQ | 35.2
20 | RFPMYDHNANLLPLPQ | 38.1
21 | EVMYDWNGNASSLLMM | 35.3
22 | MVDLNGNTYSESMVAV | 33.8
23 | HLEQDWNGNWLMNEKD | 41.2
24 | EYTLDENANMEQLWEV | 35.8
25 | YFYLDSNNNQVIPSSV | 21.9
26 | RSDYARDANGNMVVEF | 21.3
27 | WLAQDYNNNHMWLDWK | 27.1
28 | DFNNNTGPRLAAETIV | 11.5
29 | MDWNNNWNHSLESTQN | 36.1
30 | MDFTDVNGNLLNAFTA | 38.3
31 | MGQLQDMQNNNWVPIV | 33.8
32 | DKYWPVDPNNNMPRFG | 37.4
33 | YPQWLASSRGEMNNNI | 36.2
34 | GFEFHPVYDWNNNIQK | 36.6
35 | KQDYLNVTDWNNNAVM | 44.7
36 | GFLDPNQNIVRETLIL | 34.2

Row | Binder | phage ELISA signal ratio
37 | WREEPHFHRDENGNII | 28.9
38 | MEKDMNGNMAVFEMHH | 39.2
39 | AHFELMNNNWLVPEFW | 30.8
40 | WDLDWAVSDHNGNVMV | 41.6
41 | NTMWFDLWDINNNPLS | 32.3
42 | VVYTGVDHNGNMYPVR | 9.45
43 | MEVFDMNGNYPVRSRT | 25
44 | PWHARDMNGNWTQRIE | 12.3
45 | TGENNNVMPPHLSEHV | 11.7
46 | PEFLDENNNVDVGHTW | 38.3
47 | IVDTYWAMENNNVGTV | 29.6
48 | KKDWNNNIEAWLVGEE | 36.6
49 | FEEMELVGDLNNNMMP | 32.8
50 | ERVMDLNGNWITKSVA | 10.8
51 | YEEFLDLNSNLQGLKT | 12.3
52 | YEIMENNNWLNNAGVF | 40.1
53 | YYLDENQNWISEGFLW | 12.1
54 | PARDINNNAATAYINV | 39.5

Molecular target: T4, SPSB4 1-273 SPRY (domain begin residue: …
Assay: as above
How it was run: as §1

Row | Binder | phage ELISA signal ratio
55 | WDFVGEWDSNNNTVTR | 7.05
56 | MVQDSINNNNWLVPWV | 7.42
57 | QMDYNQNMPSIQWARE | 8.15
